Measurements from PubChem BioAssay (NCATS).
Inconclusive results are not listed. A call without a number means that no potency is given here. The source made the active and inactive calls. Calls follow the shape of the dose curve; as a rule, active = well fitted inhibition curve with a large enough effect; inconclusive = small, poorly fitted or top-dose-only effect; inactive = no such curve, though single readings can be large or run the other way.

Experiment: NS1 protein of Zika virus - qHTS assay to identify small molecule inhibitors in human HEK 293 cells (AID 1347053); also: nearly all actives have a fitted effect of over 55% in size
Details: HEK293 ZIKV MR766 infection, NS1 TR-FRET, 24 h; series mostly up to 46.1 µM
Source text: National Center for Advancing Translational Sciences [NCATS]
Johns Hopkins University School of Medicine
The non-structural 1 (NS1) protein of zika virus is known to associate with the viral replication complex. This cell-based TR-FRET ZIKV NS-1 assay measures the increased NS-1 protein in human HEK 293 cells after a 24-hour Zika virus infection by a TR-FRET assay readout. A decrease in the Time-resolved fluorescence energy transfer (TR-FRET) signal in this assay by small molecule treatment indicates an inhibitory effect of the small molecule on the expression of Zika virus NS1 correlating with Zika virus replication.
HEK 293 cells were cultured in EMEM (ATCC, Cat. # 30-2003) medium with 10% fetal bovine serum (GE healthcare Life Sciences, Cat. # SH30071.03), and 1% Pen/Strep (Gibco, Cat. # 15140-122). Cells were seeded in the assay plate and incubated at 37 C with 5% CO2 for 20 hours. Compounds were added to cells and incubated for one hour before addition of ZIKV MR766 strain solution to cells (MOI = 0.5). After an incubation at 37 C for 24 hours, the reagent mixture of TR-FRET ZIKV NS1 assay using two anti-ZIKV NS1 antibodies was added to assay plates. The TR-FRET signals in assay plates were measured using an Envision plate reader (PerkinElmer). Data were normalized by using the cell-containing wells without ZIKV as a negative control (0% NS-1) and wells containing ZIKV infected cells as a positive control (100% NS-1 level).
Potency is read from the fitted curve at half-maximal effect.

| Compound | Potency |
| --- | --- |
| CCOC(=O)N1c2ccc(C(F)(F)F)cc2[C@@H](N(Cc2cc(C(F)(F)F)cc(C(F)(F)F)c2)C(=O)OC)C[C@H]1CC | inactive |
| Fc1ccc(C(c2ccc(F)cc2)N2CCN(CC=Cc3ccccc3)CC2)cc1 | inactive |
| COc1nccc(-c2c(-c3ccc(F)cc3)ncn2C2CCNCC2)n1 | inactive |
| CCC[C@@H](NC(=O)[C@@H]1[C@H]2CCC[C@@H]2CN1C(=O)[C@@H](NC(=O)[C@@H](NC(=O)c1cnccn1)C1CCCCC1)C(C)(C)C)C(=O)C(=O)NC1CC1 | inactive |
| CC(C)=CCCC(C)=CCCC(C)=CCCC(C)=CCCC(C)=CCCC(C)=CCCC(C)=CCCC(C)=CCCC(C)=CCO | inactive |
| Cc1csc(-c2nnc(Nc3ccc(Oc4ncccc4-c4ccnc(N)n4)cc3)c3ccccc23)c1 | inactive |
| CC1(C)OC2CC3C4CC(F)C5=CC(=O)C=CC5(C)C4C(O)CC3(C)[C@]2(C(=O)CO)O1 (stereo not given in full) | inactive |
| CN(C)c1ccccc1CN1CCCN(Cc2ccccc2N(C)C)C1c1ccncc1 | 11.8 µM (active) |
| Cc1cc(NC(=O)Nc2ccc(N(C)C)cc2)c2cc(F)cc(F)c2n1 | inactive |
| COc1cc(N2CCN(C)CC2)ccc1Nc1nc(N)c(C(=O)c2c(Cl)cccc2Cl)s1 | inactive |
| CNC1[C@H](O)C(O[C@@H]2C(O)C(O[C@H]3O[C@H]([C@@H](C)NC)CC[C@H]3N)[C@@H](N)C[C@H]2N)OC[C@]1(C)O (stereo not given in full) | inactive |
| CNC(=O)[C@H](CC1=CN=C2C=CCC=C12)NC(=O)[C@@H](CC(=O)NO)CC(C)C | inactive |
| COc1cc(F)c(C(C)C)cc1-c1ccc(C(F)(F)F)cc1CN1C(=O)O[C@H](c2cc(C(F)(F)F)cc(C(F)(F)F)c2)[C@@H]1C | inactive |
| O=C1C(c2c(O)[nH]c3ccccc23)=Nc2ccccc21 | inactive |
| COc1cccc(OC)c1-c1cc(C(=O)NC2(C(=O)O)C3CC4CC(C3)CC2C4)nn1-c1ccnc2cc(Cl)ccc12 (stereo not given) | inactive |
| COc1nccc(-c2c(-c3ccc(F)cc3)ncn2C2CCC(O)CC2)n1 (stereo not given) | inactive |
| O=C(O)C1=CO[C@@H](O[C@@H]2O[C@H](CO)[C@H](O)[C@H](O)[C@H]2O)[C@@H]2C(CO)=CC[C@H]12 | inactive |
| CCCCC[C@H](O)C=C[C@H]1[C@H](O)CC(=O)[C@H]1CCCCCCC(=O)O | inactive |
| O=C(NC[C@H](O)CO)c1ccncc1Nc1ccc(I)cc1F | inactive |
| Cc1ccc(C(=O)N(CCCN)[C@@H](c2nc3cc(Cl)ccc3c(=O)n2Cc2ccccc2)C(C)C)cc1 | inactive |

| Compound | Potency |
| --- | --- |
| CCC(=C(c1ccc(O)cc1)c1ccc(OCCNC)cc1)c1ccccc1 | inactive |
| C[C@@H](N)c1ccc(C(=O)Nc2ccnc3[nH]ccc23)cc1 | inactive |
| COc1ccc(CCC(=O)Nc2nc3ccc(Cl)cc3s2)cc1OC | inactive |
| C=C1c2cccc(O)c2C(O)=C2C(=O)[C@@]3(O)C(O)=C(C(N)=O)C(=O)[C@@H](N(C)C)[C@@H]3[C@@H](O)[C@H]12 | inactive |
| CC[C@H](C)C(=O)O[C@H]1C[C@H](O)C=C2C=C[C@H](C)[C@H](CC[C@@H](O)C[C@@H](O)CC(=O)O)[C@H]21 | inactive |
| CN1CCc2c(n(Cc3ccc(C(=O)NO)cc3)c3ccccc23)C1 | inactive |
| CN(C(Cc1ccc(OS(=O)(=O)c2cccc3cnccc23)cc1)C(=O)N1CCN(c2ccccc2)CC1)S(=O)(=O)c1cccc2cnccc12 (stereo not given) | inactive |
| COc1cc(Cl)cn2c(-c3cccc(NC4CNC4)n3)cnc12 | inactive |
| CCCCC(F)(F)[C@@]1(O)CC[C@H]2[C@H](CC(=O)[C@@H]2CCCCCCC(=O)O)O1 | inactive |
| CCC(=O)NCC[C@@H]1CCc2ccc3c(c21)CCO3 | inactive |
| C[C@@H]1[C@H](C)CC[C@]2(C(=O)O)CC[C@]3(C)C(=CC[C@@H]4[C@@]5(C)CC[C@H](O)C(C)(C)[C@H]5CC[C@]43C)[C@@H]12 | inactive |
| C=CC[N+]1([C@H]2C[C@H]3[C@@H]4CC[C@H]5C[C@H](O)[C@@H](N6CCOCC6)C[C@]5(C)[C@@H]4CC[C@]3(C)[C@H]2OC(C)=O)CCCC1 | inactive |
| O=C1NC(=O)C(=Cc2ccc(-c3ccc(F)cc3O)o2)S1 | inactive |
| C[C@@H]1CC=CC=CC=CC=C[C@@H](O[C@@H]2O[C@H](C)[C@@H](O)[C@H](N)[C@H]2O)C[C@@H]2O[C@](O)(C[C@@H](O)C[C@@H]3O[C@@H]3C=CC(=O)O1)C[C@H](O)[C@@H]2C(=O)O | inactive |
| CN(C)S(=O)(=O)c1ccc2c(c1)C(=Cc1cc3c([nH]1)CCCC3)C(=O)N2 | inactive |
| CN[C@@H](C)[C@H]1[C@H](O)C[C@@]2(C)[C@@H]3CC[C@H]4C(C)(C)[C@@H](NC)CC[C@@]45C[C@@]35CC[C@]12C | inactive |
| CON(C)C(=O)N1N=C(c2cc(F)ccc2F)S[C@]1(CCCN)c1ccccc1 | 14.8 µM (active) |
| COc1cc2ncn(-c3cc(OCc4ccccc4S(C)(=O)=O)c(C#N)s3)c2cc1OC | inactive |
| OCCn1cc(-c2ccc3c(c2)CCC3=NO)c(-c2ccncc2)n1 | inactive |
| O=C(O)CCC=CCC[C@@H]1[C@H](N2CCCCC2)[C@@H](O)C[C@@H]1OCc1ccc(-c2ccccc2)cc1 | inactive |
